Assay results reported in publication PMC5540273 (PLoS ONE, 2017).

Experiments:
Conditions in all cases: concentration: 1 μM, replicates: in singlicate; n = 1
PRKD3 = system: PRKD3
PRKG1 = system: PRKG1
PRKG2 = system: PRKG2
PRKR = system: T1, PRKR
T1 construct: gene EIF2AK2

PRKX = system: PRKX
PRP4 = system: PRP4
PYK2 = system: T2, PYK2
T2 construct: gene PTK2B

QSK = system: QSK
RAF1 = system: RAF1
RET = system: RET
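Also: KINOMEscan kinase panel screen.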

| SMILES | %Inh (PRKD3) | %Inh (PRKG1) | %Inh (PRKG2) | %Inh (PRKR) | %Inh (PRKX) | %Inh (PRP4) | %Inh (PYK2) | %Inh (QSK) | %Inh (RAF1) | %Inh (RET) |
| --- | --- | --- | --- | --- | --- | --- | --- | --- | --- | --- |
| Cc1ccc(Nc2ccnc(Nc3ccc(C)c(F)c3)n2)cc1O.Cl [GW582868] | 0% | 0% | 0% | 0% | 0% | 27% | 1% | 0% | 12% | 67% |
| Nc1ncnc2scc(-c3ccc(NC(=O)Cc4cc(F)ccc4F)cc3)c12.O=C(O)C(F)(F)F [SB-731254-M] | 14% | 0% | 0% | 15% | 14% | 26% | 21% | 32% | 10% | 23% |
| Nc1ncc(-c2cn[nH]c2)c2scc(-c3ccc4c(c3)CCN4C(=O)Cc3ccccc3)c12 [GSK2593067] | 11% | 27% | 0% | 0% | 21% | 0% | 9% | 9% | 0% | 34% |
| COc1cccc(CC(=O)N2CCc3cc(-c4cn(C)c5ncnc(N)c45)ccc32)c1 [GSK2608899] | 0% | 22% | 0% | 15% | 3% | 0% | 25% | 11% | 0% | 37% |
| CS(=O)(=O)c1cccc(CNc2nc(Nc3ccc4c(c3)CCC(=O)N4)ncc2C(F)(F)F)c1 | 4% | 0% | 0% | 0% | 0% | 30% | 26% | 0% | 0% | 90.1% |
| N#CC1(c2cccc(C(=O)Nc3cccc(Oc4ccc5nc(NC(=O)C6CC6)sc5n4)c3)c2)CC1 | 0% | 16% | 0% | 7% | 0% | 21% | 0% | 18% | 100% | 100% |
| O=C1NC(=O)C(c2ccccc2Cl)=C1Nc1cccc(Cl)c1 [SB-342409] | 22% | 0% | 0% | 0% | 15% | 0% | 5% | 5% | 37% | 1% |
| CC(C)c1nc(-c2cccc(NS(=O)(=O)c3c(F)cccc3F)c2)c(-c2ccnc(Nc3ccc(N4CCOCC4)nc3)n2)s1.Cl [GSK1723980] | 100% | 0% | 0% | 29% | 7% | 0% | 25% | 82% | 99.4% | 99.6% |
| Cc1cc(-c2c(-c3ccc(F)cc3)ncn2CCCN2CCOCC2)nc(N)n1 [SB-222517] | 0% | 0% | 0% | 16% | 0% | 0% | 10% | 23% | 0% | 13% |
| CC(C)(C)c1ccc(C(=O)Nc2cn3cc(-n4ccnc4)ccc3n2)cc1 | 0% | 0% | 7% | 0% | 41% | 22% | 8% | 0% | 10% | 0% |
| Cc1ccc(O)cc1Nc1ccnc2ccc(C(C)(C)C)cc12 [GW856805] | 30% | 20% | 29% | 0% | 17% | 0% | 9% | 22% | 14% | 96% |
| CCNc1nccc(-c2c(-c3ccc(F)cc3)ncn2C2CCN(C)CC2)n1 | 36% | 0% | 0% | 0% | 0% | 0% | 0% | 0% | 0% | 0% |
| CC(C)NCC(Cc1ccccc1)NC(=O)c1cc(Br)c(-c2ccnc3[nH]ccc23)s1.Cl.Cl (centres unmarked) [GSK1383281] | 81% | 98.8% | 98.8% | 16% | 96.5% | 24% | 17% | 5% | 0% | 66% |
| N#Cc1cnc2cc(-c3cnc(CNCCN4CCOCC4)s3)ccc2c1Nc1ccc(Oc2ccccc2)cc1 [GW664114] | 9% | 0% | 0% | 4% | 4% | 51% | 4% | 0% | 0% | 60% |
| COc1cccc2c(-c3ccncc3)c(-c3ccc(F)cc3)nn12 [GW468513] | 43% | 0% | 0% | 0% | 10% | 25% | 12% | 0% | 33% | 22% |
| CN(c1ccc(F)c(NC(=O)c2cccc(OC(C)(C)C#N)c2Cl)c1)c1ccc2nc(NC(=O)C3CC3)sc2n1 | 0% | 0% | 3% | 0% | 1% | 18% | 3% | 0% | 96.1% | 100% |

| SMILES | %Inh (PRKD3) | %Inh (PRKG1) | %Inh (PRKG2) | %Inh (PRKR) | %Inh (PRKX) | %Inh (PRP4) | %Inh (PYK2) | %Inh (QSK) | %Inh (RAF1) | %Inh (RET) |
| --- | --- | --- | --- | --- | --- | --- | --- | --- | --- | --- |
| COc1cc(Nc2nccc(N3CCC(NC(=O)Nc4ccc5c(c4)OCO5)C3)n2)cc(OC)c1OC (centres unmarked) [GSK1379766] | 0% | 0% | 0% | 0% | 33% | 50% | 15% | 3% | 0% | 28% |
| Cc1ccc(-c2ccc3occ(-c4ccc(S(C)=O)cc4)c3c2)nn1 (centres unmarked) | 0% | 14% | 0% | 0% | 0% | 13% | 0% | 0% | 6% | 0% |
| CSc1ccc(NC2=C(c3ccc(Cl)cc3)C(=O)NC2=O)cc1 [SB-317658] | 0% | 6% | 0% | 0% | 0% | 0% | 0% | 0% | 13% | 7% |
| COc1ccc(C)c(Nc2ccnc(Nc3ccc(-c4cnc[nH]4)cc3)n2)c1.Cl [GW784041] | 0% | 0% | 12% | 0% | 0% | 0% | 5% | 0% | 27% | 0% |
| Cc1cccc(Nc2nc(N[C@H]3CCCC[C@H]3N)ncc2C(N)=O)c1.Cl [GSK986310] | 58% | 20% | 0% | 30% | 25% | 1% | 71% | 18% | 3% | 76% |
| Cc1cc(-c2ccnc(Nc3cccc(C#N)c3)n2)cc(C)c1O [GSK1440913] | 0% | 0% | 0% | 52% | 0% | 92.8% | 27% | 23% | 13% | 0% |
| Cn1cc(-c2cnc(N)c3c(-c4ccc5c(c4)CCN5C(=O)Cc4ccccc4)csc23)cn1 [GSK2593074] | 0% | 0% | 0% | 8% | 0% | 0% | 6% | 1% | 0% | 34% |
| CN(C)c1ncnc2nc[nH]c12 [SKF-31736] | 0% | 19% | 0% | 0% | 0% | 0% | 0% | 27% | 0% | 0% |
| CN(c1ccc2c(c1)nc(NCc1ccccc1)n2C)c1ccnc(Nc2ccc(CS(C)(=O)=O)cc2)n1.Cl [GW811603] | 0% | 3% | 4% | 1% | 0% | 22% | 21% | 0% | 97.5% | 99.9% |
| CCn1cnc2c(NCc3ccccc3)ncnc21 [SKF-96418] | 0% | 0% | 0% | 8% | 0% | 41% | 0% | 10% | 17% | 0% |
| CCNC(=O)/C=C/c1n[nH]c2cc(Sc3ccccc3C(=O)NC)ccc12 | 0% | 14% | 2% | 0% | 3% | 0% | 0% | 0% | 0% | 80% |
| O=C(Nc1n[nH]c2nc(-c3cccc(O)c3)ccc12)C1CC1 [SB-711805] | 0% | 21% | 35% | 100% | 0% | 0% | 11% | 18% | 6% | 0% |
| Cl.N#CCc1ccc(Nc2nccc(Nc3ccc(Oc4ccccc4)cc3)n2)cc1 [GW639905] | 53% | 0% | 0% | 0% | 10% | 16% | 8% | 1% | 6% | 38% |
| COC(=O)Nc1nc2cc(Oc3ccc(NC(=O)Nc4cccc(SC)c4)cc3)ccc2[nH]1.Cl [GW697999] | 18% | 1% | 17% | 0% | 24% | 28% | 0% | 0% | 92.6% | 99.8% |
| Cc1ccc(NC(=O)c2ccnc(N3CCCCC3)c2)cc1-c1ccc(C(=O)NCC2CC2)cc1 [GW775610] | 0% | 73% | 0% | 3% | 5% | 0% | 5% | 0% | 85% | 5% |
| O=C(Nc1c(F)cccc1F)c1cc(C(=O)c2ccccc2F)c[nH]1 [GSK1326180] | 0% | 0% | 0% | 0% | 3% | 0% | 6% | 4% | 6% | 4% |
